From PubChem BioAssay (Tox21) come the findings set out here.

Values joined by “and” are separate entries in the source; they are usually repeats but may differ in a detail not shown here. Equal values may be shown once. Records with an inconclusive call do not appear. A structure can be active in one record and inactive in another. Active and inactive are the calls of the source. Unless noted, calls follow the shape of the dose curve; as a rule, active = well fitted curve in the direction sought with a large enough effect in the repeat runs; inconclusive = weak or mixed curves; inactive = no such curve, though single readings can be large; an effect the other way counts as inactive or inconclusive.

For experiment [1], the target named is Thyrotropin-releasing hormone receptor (Homo sapiens) (UniProt P34981). As to the kind of experiment: qHTS assay to identify small molecule agonists of the thyrotropin-releasing hormone receptor (TRHR) signaling pathway (AID 1346891; calls by dose curve; also: series mostly up to about 58 µM). Put shortly: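 HEK293 cells expressing TRHR plated 18 h at 37 C/5% CO2, calcium dye-loaded 2 h at 37 C, then compound added (agonist mode); kinetic calcium fluorescence read 3 min at 1 s intervals; 15 concentrations in triplicate.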

Experiment [2] can be described thus: Human pregnane X receptor (PXR) small molecule agonists, qHTS cell viability counter screen (AID 1346977). Also: nearly all actives have a fitted effect of over 50% in size. Put shortly:
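PXR-Luc HepG2 cells (2,000/well, 5% charcoal-stripped FBS) preincubated 5 hr, then exposed to compounds 24 hr at 37 C. Viability read in the same wells by CellTiter-Fluor fluorescence, reagent added at 23 hr, 1 hr incubation.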

A short description of experiment [3]: Caspase-3/7 induction in HepG2 cells by small molecules, qHTS assay (AID 1346978). Also: nearly all actives have a fitted effect of over 15% in size. Put shortly:
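Wild-type HepG2 cells (2,000/well) were settled 5 h at 37 C, 5% CO2, then exposed to compounds in DMSO for 17 h. Caspase-3/7 activity was read by luminescence 30 min after adding Caspase-Glo 3/7 reagent at room temperature.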

The nature of experiment [4]: Caspase-3/7 induction in CHO-K1 cells by small molecules, qHTS cell viability counter screen (AID 1346979). Also: nearly all actives have a fitted effect of over 35% in size. Put shortly:
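Wild-type CHO-K1 cells (1,500/well) treated with compound after 5 h plating; after 16 h at 37C, viability read as CellTiter-Fluor fluorescence following 1 h reagent incubation, in the same wells as the caspase read.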
(In general: qHTS replaces the single test concentration by a dilution series.)

Experiment [5] is described as follows: Caspase-3/7 induction in CHO-K1 cells by small molecules, qHTS assay (AID 1346980). Also: nearly all actives have a fitted effect of over 15% in size. Put shortly:
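Wild-type cells were seeded at 1,500 per well and settled 5 hr at 37 C, 5% CO2, then exposed to DMSO-dissolved compounds for 17 hr. Caspase-Glo 3/7 reagent was added, and luminescence was read after 30min at room temperature.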

A short description of experiment [6]: Caspase-3/7 induction in HepG2 cells by small molecules, qHTS cell viability counter screen (AID 1346981). Also: series mostly up to about 92 µM; nearly all actives have a fitted effect of over 30% in size. Put shortly:
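Treatment of HepG2 cells with DMSO-delivered compounds ran 16 hr at 37 C following a 5-hr pre-incubation of 2,000 cells/well. CellTiter-Fluor fluorescence, read after 1 hr, served as the viability measure in a qHTS format.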

The target of experiment [7] is Nuclear receptor subfamily 1 group I member 2 (Homo sapiens) (UniProt O75469). As to the kind of experiment: Human pregnane X receptor (PXR) small molecule agonists, qHTS assay (AID 1346982). Also: nearly all actives have a fitted effect of over 35% in size. Also: potency is read from the fitted curve at half-maximal effect. Put shortly: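 Stable HepG2 line reporting PXR-mediated CYP3A4 expression via luciferase. Treatment: 24 hr with compounds in DMSO at 37 C. Detection: ONE-Glo luminescence.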
Experiment [8] deals with Nuclear receptor subfamily 1 group I member 2 (Rattus norvegicus) (UniProt Q9R1A7). As to the kind of experiment: Rat pregnane X receptor (rPXR) activation by small molecules, qHTS assay (AID 1346983). Also: nearly all actives have a fitted effect of over 20% in size. Conditions: rPXR luciferase reporter cells, One-Glo luminescence, 24 h; max activation: stronger effect = higher value. Put shortly:
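Cell-based rPXR luciferase reporter assay, 2,000 cells per well, rested 5hr at 37 C before compound addition in DMSO, then 24 hr at 37 C. One-Glo reagent was added and luminescence read after 30 min at room temperature.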

Experiment [9] deals with Nuclear receptor subfamily 1 group I member 2 (Homo sapiens) (UniProt O75469). As to the kind of experiment: CYP3A4 induction through human pregnane X receptor (PXR) by small molecules, qHTS assay (AID 1346984). Also: nearly all actives have a fitted effect of over 40% in size. Put shortly: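 After 24 h at 37C with compound, DPX-2 cells (HepG2, co-transfected PXR response element and CYP3A4 promoter-luciferase) got 3uM final P450-Glo Luciferin-IPA for 3 h; One-Glo luminescence followed.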

For experiment [10] the target is unchanged. As to the kind of experiment: Human pregnane X receptor (PXR) activation by small molecules, qHTS assay (AID 1346985). Also: nearly all actives have a fitted effect of over 40% in size. Put shortly: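 DPX-2 cells (HepG2 co-transfected with a PXR response element and a CYP3A4-promoter luciferase construct) were seeded at 2,000 per well, rested 5 hr at 37C, then exposed to DMSO-dissolved compounds for 24 hr. Activation was read as luciferase luminescence.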

The target in experiment [11] is Acetylcholinesterase (Homo sapiens) (UniProt P22303). As to the kind of experiment: Acetylcholinesterase (AChE) small molecule antagonists: enzyme-based qHTS assay (AID 1347397; calls by dose curve; also: nearly all actives have a fitted effect of over 55% in size). The following applies: Potency: AChE enzyme activity inhibition. Put shortly: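 Tox21 library chemicals are tested in qHTS format against recombinant human AChE. The enzyme, dispensed at 50 mU/mL, sits with compound for 30 min at room temperature. A DTNB–acetylthiocholine cocktail follows, and colour is read after 10 min.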

Experiment [12] shares this target. The experiment in a line: Acetylcholinesterase (AChE) small molecule antagonists: fluorescence cell-based qHTS assay (AID 1347398; calls by dose curve; also: nearly all actives have a fitted effect of over 50% in size). The following applies: Potency: AChE activity. Put shortly: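 Cellular AChE inhibition: SH-SY5Y cells treated with test chemical for 30 min at 37 C, then acetylthiocholine hydrolysis followed over 40 min at room temperature via thiocholine-reactive Thiolite Green fluorescence (490/520 nm).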

For experiment [13] the target is unchanged. As to the kind of experiment: Acetylcholinesterase (AChE) small molecule antagonists: enzyme-based qHTS assay with human liver microsomes (AID 1347399; calls by dose curve; also: nearly all actives have a fitted effect of over 60% in size). The following applies: Potency: qHTS inhibition. Put shortly:
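Recombinant human AChE (50 mU/mL in the enzyme mix) and human liver microsomes (0.25 mg/mL final) were preincubated with compound and NADPH (0.25 mg/mL final) for 30 min at 37 C. Acetylthiocholine/DTNB was then added; thiocholine was read colorimetrically after 10 min at room temperature.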

In experiment [14] the target is Cytochrome P450 2D6 (Homo sapiens) (UniProt P10635). The experiment in a line: Cytochrome P450 Family 2 Subfamily D Member 6 (CYP2D6) small molecule antagonists: luciferase reporter qHTS assay (AID 1671196). Also: nearly all actives have a fitted effect of over 50% in size. Also: potency is read from the fitted curve at half-maximal effect. Put shortly:
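Chemicals tested for interference with CYP2D6 activity; proluciferin substrate, NADPH regeneration, 1 h at room temperature, luminescent detection.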
In general terms: In a reporter assay the amount or activity of a reporter protein is the signal.

In experiment [15] the target is Cytochrome P450 2C19 (Homo sapiens) (UniProt P33261). The experiment in a line: Cytochrome P450 Family 2 Subfamily C Member 19 (CYP2C19) small molecule antagonists: luciferase reporter qHTS assay (AID 1671197). Also: nearly all actives have a fitted effect of over 65% in size. Also: potency is read from the fitted curve at half-maximal effect. Put shortly:
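Enzyme-substrate mix with proluciferin substrate (P450-Glo CYP2C19 system) preincubated with compounds 10 min at room temperature; NADPH regeneration solution added, 37C for 1 h; detection reagent stops reaction, luminescence read after 20 min. Ketoconazole positive control.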

The target in experiment [16] is Cytochrome P450 2C9 (Homo sapiens) (UniProt P11712). The experiment in a line: Cytochrome P450 Family 2 Subfamily C Member 9 (CYP2C9) small molecule antagonists: luciferase reporter qHTS assay (AID 1671198). Also: series mostly up to about 120 µM; nearly all actives have a fitted effect of over 50% in size. Put shortly:
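CYP2C9 activity was measured with a P450-Glo proluciferin substrate. Enzyme–substrate mix was held with compound for 10 min at room temperature, then NADPH regeneration solution was added for 1 h at 37C. Luciferin product was read as luminescence.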

Experiment [17] deals with Cytochrome P450 1A2 (Homo sapiens) (UniProt P05177). The experiment in a line: Cytochrome P450 Family 1 Subfamily A Member 2 (CYP1A2) small molecule antagonists: luciferase reporter qHTS assay (AID 1671199). Also: nearly all actives have a fitted effect of over 50% in size. Also: potency is read from the fitted curve at half-maximal effect. Put shortly: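 Read-out is luminescence from luciferin detection reagent (20 min) proportional to CYP1A2 activity; compounds in DMSO preincubated 10 min with enzyme and proluciferin substrate, then NADPH regeneration solution, 1 h, room temperature.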

The target in experiment [18] is Voltage-gated inwardly rectifying potassium channel KCNH2 (Homo sapiens) (UniProt Q12809). As to the kind of experiment: Human Ether-a-go-go-Related Gene (hERG) channel small molecule antagonists: fluorescence cell-based qHTS assay (AID 1671200). Put shortly: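 hERG-U2OS cells plated overnight at 37 C, loaded with FluxOR II dye 1 h at RT in dark; after 10 min, thallium stimulus added. Fluorescence (480/540 nm) read kinetically for 2 min at 1 s intervals.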
(In general: hERG is a cardiac potassium channel; its block is linked to QT prolongation.)

Experiment [19] addresses Cytochrome P450 3A4 (Homo sapiens) (UniProt P08684). As to the kind of experiment: Cytochrome P450 Family 3 Subfamily A Member 4 (CYP3A4) small molecule antagonists: luciferase reporter qHTS assay (AID 1671201). Also: nearly all actives have a fitted effect of over 50% in size. Also: potency is read from the fitted curve at half-maximal effect. Put shortly:
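P450-Glo CYP3A4 luminescent assay: compounds preincubated 10 min at room temperature with enzyme and proluciferin substrate, NADPH regeneration added, 1 h room-temperature reaction, stopped with luciferin detection reagent; luminescence read after 20 min. Ketoconazole positive control.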

Experiment [20] addresses Acetylcholinesterase (Homo sapiens) (UniProt P22303). As to the kind of experiment: Acetylcholinesterase (AChE) small molecule antagonists: colormetric cell-based qHTS assay (AID 1347395; calls by dose curve; also: nearly all actives have a fitted effect of over 30% in size). Put shortly: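 SH-SY5Y cells attached overnight, exposed to compound 30 min at 37 C, then given DTNB/acetylthiocholine; after 90 min at 37 C, colorimetric thiocholine read gives cellular AChE activity.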
% is scaled to controls: 0 for no effect and ±100 for the full control effect.

Chain of Thyrotropin-releasing hormone receptor (Homo sapiens) (P34981 whole entry, looked up): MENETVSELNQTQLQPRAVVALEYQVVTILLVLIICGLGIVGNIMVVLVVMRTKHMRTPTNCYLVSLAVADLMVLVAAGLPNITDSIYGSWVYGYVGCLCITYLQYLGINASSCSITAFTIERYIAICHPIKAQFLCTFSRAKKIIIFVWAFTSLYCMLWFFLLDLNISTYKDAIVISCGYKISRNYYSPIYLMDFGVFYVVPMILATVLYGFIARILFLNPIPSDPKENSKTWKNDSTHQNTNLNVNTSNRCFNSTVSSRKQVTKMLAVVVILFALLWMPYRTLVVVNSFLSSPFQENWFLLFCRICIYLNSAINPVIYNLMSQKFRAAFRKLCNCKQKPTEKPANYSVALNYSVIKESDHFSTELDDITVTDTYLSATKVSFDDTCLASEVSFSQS
Chain of Acetylcholinesterase (Homo sapiens) (P22303 whole entry, looked up): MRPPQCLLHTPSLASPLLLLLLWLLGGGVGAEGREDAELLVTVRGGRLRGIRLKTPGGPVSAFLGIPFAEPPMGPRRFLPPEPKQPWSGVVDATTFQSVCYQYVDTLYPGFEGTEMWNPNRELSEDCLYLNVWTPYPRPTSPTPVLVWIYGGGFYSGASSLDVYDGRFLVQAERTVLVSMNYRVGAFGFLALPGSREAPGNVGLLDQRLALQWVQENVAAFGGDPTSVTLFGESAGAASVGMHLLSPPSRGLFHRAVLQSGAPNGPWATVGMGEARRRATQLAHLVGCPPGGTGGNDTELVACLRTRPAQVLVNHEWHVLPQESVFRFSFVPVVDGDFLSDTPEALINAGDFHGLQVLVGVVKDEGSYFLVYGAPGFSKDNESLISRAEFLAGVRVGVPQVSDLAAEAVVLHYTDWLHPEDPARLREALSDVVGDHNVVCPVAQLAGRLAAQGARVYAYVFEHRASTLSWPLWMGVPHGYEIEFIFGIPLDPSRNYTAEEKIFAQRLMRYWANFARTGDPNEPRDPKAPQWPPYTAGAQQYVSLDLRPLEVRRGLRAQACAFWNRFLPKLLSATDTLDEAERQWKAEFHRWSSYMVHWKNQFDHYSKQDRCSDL
Chain of Cytochrome P450 2D6 (Homo sapiens) (P10635 whole entry, looked up): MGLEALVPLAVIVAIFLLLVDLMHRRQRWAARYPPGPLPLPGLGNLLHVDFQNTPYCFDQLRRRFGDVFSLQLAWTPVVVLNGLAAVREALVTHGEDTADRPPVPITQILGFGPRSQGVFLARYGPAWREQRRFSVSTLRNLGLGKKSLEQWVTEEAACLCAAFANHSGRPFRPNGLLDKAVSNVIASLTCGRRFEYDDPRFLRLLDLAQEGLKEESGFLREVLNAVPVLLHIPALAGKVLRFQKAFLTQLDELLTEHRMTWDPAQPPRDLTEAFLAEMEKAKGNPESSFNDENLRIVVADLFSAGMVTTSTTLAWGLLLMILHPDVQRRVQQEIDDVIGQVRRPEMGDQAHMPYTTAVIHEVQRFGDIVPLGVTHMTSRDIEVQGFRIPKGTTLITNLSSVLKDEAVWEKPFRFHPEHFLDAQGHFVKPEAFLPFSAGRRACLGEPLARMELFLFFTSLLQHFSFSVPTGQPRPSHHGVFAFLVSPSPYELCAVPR
Chain of Voltage-gated inwardly rectifying potassium channel KCNH2 (Homo sapiens) (Q12809 whole entry, looked up): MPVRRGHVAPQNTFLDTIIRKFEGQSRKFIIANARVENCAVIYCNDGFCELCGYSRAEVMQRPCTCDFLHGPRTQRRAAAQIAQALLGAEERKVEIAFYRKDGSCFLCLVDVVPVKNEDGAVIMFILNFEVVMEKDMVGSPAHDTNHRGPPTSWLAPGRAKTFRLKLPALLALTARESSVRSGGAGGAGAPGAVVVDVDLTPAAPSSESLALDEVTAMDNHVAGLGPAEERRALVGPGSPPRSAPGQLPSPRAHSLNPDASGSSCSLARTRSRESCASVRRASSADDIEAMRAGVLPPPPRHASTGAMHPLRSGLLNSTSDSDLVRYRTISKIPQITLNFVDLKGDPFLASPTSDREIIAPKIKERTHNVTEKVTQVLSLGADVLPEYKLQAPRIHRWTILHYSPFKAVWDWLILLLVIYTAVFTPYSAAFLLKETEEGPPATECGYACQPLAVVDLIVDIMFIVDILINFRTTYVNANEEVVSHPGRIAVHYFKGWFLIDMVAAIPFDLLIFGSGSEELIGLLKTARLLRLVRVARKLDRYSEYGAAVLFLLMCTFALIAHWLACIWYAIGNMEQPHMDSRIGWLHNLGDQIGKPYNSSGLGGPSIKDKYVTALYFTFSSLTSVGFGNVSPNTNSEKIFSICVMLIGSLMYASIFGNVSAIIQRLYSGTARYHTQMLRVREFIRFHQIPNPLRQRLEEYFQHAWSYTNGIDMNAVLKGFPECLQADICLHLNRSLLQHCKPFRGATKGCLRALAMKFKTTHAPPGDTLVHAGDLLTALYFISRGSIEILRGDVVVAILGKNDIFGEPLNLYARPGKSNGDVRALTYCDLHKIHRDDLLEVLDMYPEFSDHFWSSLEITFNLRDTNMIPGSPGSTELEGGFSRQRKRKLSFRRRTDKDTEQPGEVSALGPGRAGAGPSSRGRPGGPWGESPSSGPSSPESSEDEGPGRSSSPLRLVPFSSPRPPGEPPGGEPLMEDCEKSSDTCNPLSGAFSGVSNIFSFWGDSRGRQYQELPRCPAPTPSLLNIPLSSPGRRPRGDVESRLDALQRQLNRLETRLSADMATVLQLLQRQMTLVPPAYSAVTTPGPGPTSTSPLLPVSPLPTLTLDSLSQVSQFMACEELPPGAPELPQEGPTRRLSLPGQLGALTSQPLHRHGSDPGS
Chain of Nuclear receptor subfamily 1 group I member 2 (Homo sapiens) (O75469 whole entry, looked up): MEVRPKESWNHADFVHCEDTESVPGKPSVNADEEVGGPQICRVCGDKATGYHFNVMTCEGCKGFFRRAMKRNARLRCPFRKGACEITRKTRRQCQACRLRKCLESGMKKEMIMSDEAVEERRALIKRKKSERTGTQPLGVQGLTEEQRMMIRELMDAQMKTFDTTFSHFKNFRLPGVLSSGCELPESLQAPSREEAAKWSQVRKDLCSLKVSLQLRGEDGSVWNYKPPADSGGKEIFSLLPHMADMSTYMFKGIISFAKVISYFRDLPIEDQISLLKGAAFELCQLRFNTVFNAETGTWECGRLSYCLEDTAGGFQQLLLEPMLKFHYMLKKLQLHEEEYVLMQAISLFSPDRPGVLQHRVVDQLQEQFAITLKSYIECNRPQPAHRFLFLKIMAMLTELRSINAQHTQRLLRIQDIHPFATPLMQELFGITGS
Chain of Cytochrome P450 2C19 (Homo sapiens) (P33261 whole entry, looked up): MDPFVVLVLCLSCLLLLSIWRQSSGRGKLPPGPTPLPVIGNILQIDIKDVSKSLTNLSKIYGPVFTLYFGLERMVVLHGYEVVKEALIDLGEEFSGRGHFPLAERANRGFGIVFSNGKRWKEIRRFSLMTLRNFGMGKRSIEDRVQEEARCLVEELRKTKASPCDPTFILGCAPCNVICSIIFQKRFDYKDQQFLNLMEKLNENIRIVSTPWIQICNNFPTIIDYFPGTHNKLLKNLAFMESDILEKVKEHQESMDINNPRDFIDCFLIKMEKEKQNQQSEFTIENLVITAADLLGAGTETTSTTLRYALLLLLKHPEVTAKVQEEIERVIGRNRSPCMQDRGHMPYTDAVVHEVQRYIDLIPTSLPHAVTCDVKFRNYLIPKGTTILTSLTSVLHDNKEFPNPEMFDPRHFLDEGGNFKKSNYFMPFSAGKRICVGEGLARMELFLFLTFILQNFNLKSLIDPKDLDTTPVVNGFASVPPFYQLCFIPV
Chain of Cytochrome P450 2C9 (Homo sapiens) (P11712 whole entry, looked up): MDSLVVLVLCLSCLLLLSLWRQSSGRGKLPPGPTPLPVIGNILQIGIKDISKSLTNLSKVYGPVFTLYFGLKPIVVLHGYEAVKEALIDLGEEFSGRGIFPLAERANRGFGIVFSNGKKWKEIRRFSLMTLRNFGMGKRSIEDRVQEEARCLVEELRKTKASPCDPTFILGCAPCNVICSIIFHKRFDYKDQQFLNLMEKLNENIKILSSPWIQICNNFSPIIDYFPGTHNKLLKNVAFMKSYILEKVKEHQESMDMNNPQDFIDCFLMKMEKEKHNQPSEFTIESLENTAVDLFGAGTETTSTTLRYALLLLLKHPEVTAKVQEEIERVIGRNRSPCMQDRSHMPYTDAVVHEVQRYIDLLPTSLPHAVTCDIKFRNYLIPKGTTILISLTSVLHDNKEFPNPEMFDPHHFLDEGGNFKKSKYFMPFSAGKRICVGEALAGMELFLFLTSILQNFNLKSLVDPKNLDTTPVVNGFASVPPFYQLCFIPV
Chain of Cytochrome P450 3A4 (Homo sapiens) (P08684 whole entry, looked up): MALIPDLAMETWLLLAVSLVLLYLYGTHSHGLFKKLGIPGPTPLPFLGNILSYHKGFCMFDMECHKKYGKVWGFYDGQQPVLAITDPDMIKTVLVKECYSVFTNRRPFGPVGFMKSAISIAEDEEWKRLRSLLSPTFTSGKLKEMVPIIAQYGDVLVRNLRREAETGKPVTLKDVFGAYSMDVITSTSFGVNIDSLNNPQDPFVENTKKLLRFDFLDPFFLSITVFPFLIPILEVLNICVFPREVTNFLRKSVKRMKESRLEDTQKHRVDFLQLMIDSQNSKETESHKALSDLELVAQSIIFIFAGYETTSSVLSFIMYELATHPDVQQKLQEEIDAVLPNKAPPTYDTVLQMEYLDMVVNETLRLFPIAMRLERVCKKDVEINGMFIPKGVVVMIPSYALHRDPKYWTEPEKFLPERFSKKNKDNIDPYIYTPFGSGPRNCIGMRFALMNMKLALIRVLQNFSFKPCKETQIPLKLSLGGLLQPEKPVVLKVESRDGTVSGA
Chain of Nuclear receptor subfamily 1 group I member 2 (Rattus norvegicus) (Q9R1A7 whole entry, looked up): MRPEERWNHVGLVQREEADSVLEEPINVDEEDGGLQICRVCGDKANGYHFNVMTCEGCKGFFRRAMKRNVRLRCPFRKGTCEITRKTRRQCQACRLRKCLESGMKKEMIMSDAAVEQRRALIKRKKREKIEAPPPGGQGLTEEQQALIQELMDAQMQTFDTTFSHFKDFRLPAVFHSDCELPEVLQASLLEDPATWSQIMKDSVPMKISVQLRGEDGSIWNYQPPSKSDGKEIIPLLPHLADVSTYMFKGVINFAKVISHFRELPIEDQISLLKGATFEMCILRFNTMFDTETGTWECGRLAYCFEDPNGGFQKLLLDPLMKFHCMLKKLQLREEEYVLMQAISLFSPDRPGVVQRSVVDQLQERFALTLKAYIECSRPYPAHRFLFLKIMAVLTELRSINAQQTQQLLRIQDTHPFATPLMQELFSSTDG

As to `O=C(O)COc1ccccc1`, the result in [1], in experiment [3] and in experiment [5] was inactive. The Potency entry in experiment [2], in experiment [4], in experiment [6], in [7], in experiment [9] and in experiment [10] was “inactive” throughout. Besides, the Potency result in experiment [11], in experiment [12], in [13], in experiment [14], in experiment [15] and in experiment [16] was “inactive” throughout. Further, the Potency result in experiment [17], in [18] and in experiment [19] was “inactive” each time. In addition, in experiment [8], the max activation was -1.4% (inactive).

`ClCCOCCCl`: the compound was classed as inactive in experiment [1], in [3] and in experiment [5]. The Potency entry in experiment [2], in experiment [4], in [6], in [7], in experiment [20] and in experiment [11] was “inactive” throughout. Also, the Potency entry in experiment [12], in [13], in experiment [14], in experiment [15], in [16] and in [17] was “inactive” throughout. Further, the Potency entry in experiment [18] and in [19] was “inactive” throughout.

With `CSc1nnc(C(C)(C)C)c(=O)n1N`, the outcome in experiment [1], in experiment [3] and in experiment [5] was inactive. In addition, the Potency entry in experiment [2], in experiment [4], in [6], in experiment [7], in experiment [11] and in experiment [12] was “inactive” throughout. Moreover, the Potency result in [13], in [15], in [16], in [18] and in [19] was “inactive” throughout. The Potency in [14] is 31.4 µM (active).

Consider `CC(C)CCCCCCOC(=O)c1ccccc1C(=O)OCCCCCCC(C)C`, for which the compound was called inactive in experiment [1], in experiment [3] and in experiment [5]. The Potency result in experiment [2], in [4], in experiment [6], in [7], in [20] and in [11] was “inactive” in each case. Also, the Potency entry in experiment [12], in [13], in experiment [14] and in experiment [18] was “inactive” in each case. Moreover, the Potency in experiment [15] was 71 µM (active); in [17], 63.2 µM (active).

Regarding `OCCCCO`, the outcome in experiment [1], in experiment [3] and in experiment [5] was inactive. The Potency entry in [2], in experiment [4], in experiment [6] and in [18] was “inactive” each time.

`CNCC(O)c1ccc(O)cc1` (stereo unspecified): the call in experiment [1] and in experiment [3] was inactive. Besides, the Potency result in [2], in experiment [4], in experiment [6], in experiment [7], in [9] and in experiment [10] was “inactive” throughout. Also, the Potency result in experiment [11], in experiment [12], in [13], in experiment [16], in experiment [17] and in [18] was “inactive” each time. Also, in experiment [19], the Potency result was “inactive”. In addition, in [8], the max activation was -2.53% (inactive). For the same compound, the Potency is 39.9 µM (active) in experiment [14]; 70.9 µM (active) and inactive in experiment [15].

Regarding `CNc1cnn(-c2cccc(C(F)(F)F)c2)c(=O)c1Cl`, the result in [1] and in experiment [3] was inactive. Further, the Potency result in [2], in [4], in [6], in experiment [20], in [11] and in experiment [12] was “inactive” each time. The Potency entry in experiment [13], in experiment [14] and in experiment [18] was “inactive” in each case. In addition, the Potency was 46.8 µM (active) and 34.4 µM (active) in [7]; 6.85 µM (active) and 31.7 µM (active) in experiment [15]; 5.44 µM (active) and 10 µM (active) in experiment [17]; 34.3 µM (active) in [19].
